Compound activity (PubChem)
Mdm2-MdmX inh – inhibitors of human Mdm2/MdmX interaction; O15151+Q00987; SaOS-2 split-luciferase Mdm2/MdmX complementation, luminescence; inhibition, % at 8 µM; 3% of 330,000 active; AID 485346;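 active = inhibition of at least 50% at 8 µM in the primary screen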
Beta cell apopt – blocks beta cell apoptosis; 0.8% of 300,000 active; INS-1E cytokine-induced death, ATP luminescence, 48 h; percent of positive-control rescue, neutral wells zero; protection from apoptosis, % (test concentration not listed);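 active = Every replicate reaches about 75%, or at least half do and their mean reaches it too, limit read from the data; inconclusive = At least half of replicates reach the limit but their mean does not; inactive = Under half of replicates reach the limit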;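 also: 0% = cytokine-treated negative control wells and 100% = positive control rescue; higher means more ATP so stronger rescue from cytokine killing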
CSC inhib – cancer stem cell inhibition; cancer stem cell-like cells viability, luminescence; inhibition, % at 7.5 µM; AID 2717; 1.1% of 300,000 active; in the data active = inhibition above about 75%; inconclusive = no clear call, values can overlap the other calls; tested in HMLE shEcad cells
aSyn UTR inh – MLPCN primary screen, SNCA 5' untranslated region; alpha-synuclein 5'UTR reporter, inhibitor activity; AID 1813; inhibition, % (tested at 7.5 µM); 0.82% of 300,000 active; in the data active = inhibition above about 60%; inconclusive = no clear call, values can overlap the other calls;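 also: H4 neuroglioblastoma cells stably carrying SNCA 5'UTR luciferase fusion; 0% = DMSO wells and 100% = positive control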
A1 inh – inhibitors of the anti-apoptotic protein A1, read as caspase activation. MEF A1-2A-BIM cells, Caspase-Glo 3/7 luminescence, 3 h; percent of clofoctol response, vehicle zero. caspase activation, % (concentration not given with the values). 0.066% of 330,000 active;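 active = over half of replicate activation scores above 10%, or exactly half above 10 with the replicate mean above 10; inconclusive = replicate mean below 10 yet half the replicates above 10; inactive = over half of replicates below 10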
Mdm2 MdmX conf – confirmation of human Mdm2/MdmX interaction inhibitors | shares compounds with Mdm2-MdmX inh | Mdm2-MdmX binding, luminescent assay | inhibition, % at 8 µM | 55% of 10,000 active | AID 489028; in the data active = inhibition above about 40%
FLuc counter – full-length luciferase inhibition in Mdm2/MdmX counter-screen. AID 504607. SaOS-2 full-length luciferase counterscreen, luminescence. 77% of 6,200 active. shares compounds with Mdm2-MdmX inh. inhibition, % at 8 µM;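 active = mean inhibition at 8 µM reaching about 37%, which flags the compound as non-specific, limit read from the data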;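 also: p53-null SaOS-2 cells with luciferase driven by a doxycycline-inducible promoter; compound on cells about two nights before reading with doxycycline added after day one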
Starred values were filed as active, the others as inactive; ? = inconclusive; . = no result shown. Compounds with a hit are over-represented: about 4.1% of the library has one in this group of screens.

SMILES	Mdm2-MdmX inh	Beta cell apopt	CSC inhib	aSyn UTR inh	A1 inh	Mdm2 MdmX conf	FLuc counter
NC(=O)c1ccc(NCC2CCCO2)c([N+](=O)[O-])c1 (centres undefined)	-2	-2	-4	15	-1	.	.
CNC(=O)c1ccc(S(=O)(=O)c2ccc(Cl)cc2)c(NC(C)=O)c1	10	.	.	-19	0	.	.
Cc1ccc(S(=O)(=O)N2CCC(C(=O)NNC(=O)c3ccccc3O)CC2)cc1	11	.	50	-2	2	.	.
COc1ccc(NC2=C(C)C(=O)CC2)cc1	59*	-9	6	-29	0	39	90*
O=C(CCC(=O)c1ccc(F)cc1)NC1CCCN(Cc2ccccc2F)C1 (centres undefined)	-21	-4	-8	15	0	.	.
CC(C)N1C/C(=C/c2ccsc2)C(=O)/C(=C/c2ccsc2)C1	92*	-1	22	-49	0	7	.
C/C(=N\NC(=O)c1cccc2ccccc12)c1ccccn1	96*	.	.	60	.	38	30
Cc1ccc(N2C(=O)CC(Sc3nc4ccccc4o3)C2=O)cc1Cl (centres undefined)	89*	-10	-6	17	0	8	.
COc1ccc(NS(=O)(=O)c2ccc3ccccc3c2)c2ncccc12	92*	39	.	56	0	88*	37*
CC(=O)Nc1ccc(S(=O)(=O)N(C)CC(=O)N2CCN(C(=O)c3ccco3)CC2)cc1	3	1	-12	.	-1	.	.
c1ccc(-c2nc3ccccn3c2NCc2ccc3c(c2)OCO3)cc1	6	1	-5	-38	-1	.	.
CCCCCN(C(=O)CCC(=O)OCC(=O)c1ccc(C(C)CC)cc1)c1c(N)n(CCCC)c(=O)[nH]c1=O (centres undefined)	0	-1	3	27	-1	.	.
CCC1(c2ccc(OC)cc2)NC(=O)N(CC(=O)c2ccc3c(c2)OCCO3)C1=O (centres undefined)	-13	-2	.	.	-1	.	.
Cc1ccc(S(=O)(=O)N(C(=O)c2ccco2)c2cc3sc(=O)oc3c3ccccc23)cc1	16	53	46	-7	0	.	.
O=C(C[C@@H]1C/C=C\C[C@@H](Cc2ccc(F)cc2)C(=O)OC[C@@H](Cc2ccccc2)NC1=O)N[C@H](CO)Cc1ccccc1	80*	1	7	.	1	66*	41*
CCOC(=O)c1oc2ccc(S(=O)(=O)n3nc(-c4ccc(Cl)cc4)cc3N)cc2c1C	62*	31	56	27	0	54*	57*
CCOC(=O)N1CCN(C(=O)c2cc(COc3ccc4ncccc4c3)on2)CC1	13	55	-6	-17	1	.	.
O=C(CCN1C(=O)/C(=C/c2cccs2)SC1=S)Nc1ccc(O)cc1	31	.	-4	2	0	.	.
COc1ccc(-c2oc(=O)c3cc(OC)c(OC)cc3c2/C=C/c2cccc([N+](=O)[O-])c2)cc1	54*	11	33	.	?	15	.
NC(=O)c1nc(C(=O)N2CCN(c3ccccc3)CC2)c2ccccc2n1	9	-7	7	.	0	.	.
CCCC(=O)NCCCCNC(=O)CCC	0	-3	-13	13	0	.	.
CCCNC(=O)c1ccc2c(=O)c(O)c(-c3ccc(C)cc3)[nH]c2c1	58*	82*	39	69*	0	51*	48*
c1ccc(-c2nc(N3CCCCCC3)c3ccccc3n2)nc1	84*	123*	-4	26	0	86*	21
CCS(=O)(=O)Nc1ccc(C2=NN(C(=O)c3ccco3)C(c3ccco3)C2)cc1 (centres undefined)	53*	10	-6	-60	0	74*	56*
COc1cccc(NC(=O)Nc2nc(SC(C)(C)C)ns2)c1	93*	.	96*	-130	-1	72*	57*
SMILES	Mdm2-MdmX inh	Beta cell apopt	CSC inhib	aSyn UTR inh	A1 inh	Mdm2 MdmX conf	FLuc counter
CCC(C)N(C(=O)c1csnn1)C(C(=O)NC1CCCC1)c1c(F)cccc1Cl (centres undefined)	-7	-5	.	2	1	.	.
COc1ccc(Cl)cc1NC(=O)NCC1CCN(Cc2cc(C)ccc2C)CC1	58*	6	7	-6	-5	36	.
CCCCNc1c(-c2ccc(OC)c(SC3CCCCC3)c2)nc2ccc(C)cn12	98*	.	.	.	.	46*	29
c1ccc(-c2nnc(-c3ccccn3)c(-c3ccccn3)n2)nc1	30	0	-6	-9	-1	.	.
N=c1c2c(n(Cc3ccc(Cl)c(Cl)c3)c3c1CCC3)CCCC2	74*	102*	.	55	0	52*	45*
Cc1ccc(Cl)cc1N1CCN(Cc2nc3c(c(=O)[nH]c(=O)n3C)n2CCc2ccccc2)CC1	64*	29	5	5	-1	14	.
Cc1ccc(S(=O)(=O)Nc2ccc3c(c2)CC(=O)N([C@H](C)CO)C[C@@H](C)[C@H](CN(C)Cc2ccc(-c4ccccc4)cc2)O3)cc1	82*	-9	109*	.	0	39	63*
CC(=O)NCCNC(=O)C1CCC(CNc2nc(=S)[nH]c3ccccc23)CC1 (centres undefined)	10	-12	-12	3	0	.	.
CC1(C)S[C@@H]2[C@H](NC(=O)C(NC(=O)N3CCNC3=O)c3ccccc3)C(=O)N2[C@H]1C(=O)O (some centres undefined)	27	4	-8	-1	0	.	.
O=C(CCc1ccccc1)N/N=C/c1cc(Br)ccc1O	71*	9	-16	32	0	69*	27
CC(=O)Nc1ccc(S(=O)(=O)NCC(=O)N2CCN(S(=O)(=O)c3cccs3)CC2)cc1	2	0	.	.	0	.	.
Cc1ccc(OCCNC(=O)C(C)SCC(=O)Nc2ccc(F)cc2)cc1 (centres undefined)	4	-5	-12	.	0	.	.
O=C(Oc1c(CN2CCOCC2)cc(Cl)c2cccnc12)c1cccs1	65*	122*	49	108*	0	43*	43*
COc1cc(SC)ccc1C(=O)Nc1ccc(C)cc1	-204	4	-8	-142	-2	.	.
Cc1ccc(OCCOC(=O)c2c(-c3ccccc3)noc2C)cc1	44	6	60	-4	0	.	.
O=C(CSc1n[nH]c(-c2cccnc2)n1)Nc1ccccc1C(F)(F)F	3	-4	-11	8	-1	.	.
Cn1c(=O)c2c(nc(NCCNC(=O)c3ccco3)n2Cc2ccccc2)n(C)c1=O	19	4	0	-22	1	.	.
COC(=O)C(CC(=O)c1ccc(Br)cc1)n1ccnc1 (centres undefined)	99*	.	.	-40	.	15	.
COc1cc(OC)cc(C(=O)O/N=C(\N)c2cccc(C)c2)c1	73*	-7	0	-81	-1	44*	105*
O=S(=O)(c1ccc(Cl)c(NC(=S)N/N=C/c2c(F)cccc2F)c1)N1CCOCC1	50*	-5	8	7	0	12	.
CSCCC(NC(=O)c1cccc(C)c1)C(=O)NNC(=O)c1cccs1 (centres undefined)	12	-3	-11	.	1	.	.
CCn1cc([N+](=O)[O-])c(C(=O)N2N=C(c3ccc4ccccc4c3)CC2c2cc(Br)ccc2O)n1 (centres undefined)	99*	27	-3	-16	-1	41*	39*
FC(F)(F)c1nnc2c(Sc3ccccn3)nc3ccccc3n12	49	-17	5	-13	-1	.	.
